# Source: PubChem BioAssay
# S1P4 ag = agonists of human S1P4 receptor; O95977; S1P4-expressing cell line, agonist reporter assay; activation, % at 4.98 µM; 220,000 compounds, 0.35% hits; in the data active = activation above about 11%;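 note: 0% = DMSO vehicle and 100% = reference agonist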
# Pf gamet viab = kills late stage P. falciparum gametocytes. P. falciparum stage V gametocytes, ATP luminescence, 24 h. inhibition, % at 10.9 µM. 150,000 compounds, 0.065% hits. AID 743093;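 active = inhibition above the mean plus 3 SD of compounds within the control limits, set per campaign, cut at about 38% in these data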;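 note: 0% = DMSO wells and 100% = medium only without gametocytes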
# S1P4 antag = human S1P4 receptor antagonism. inhibition, % at 4.98 µM. AID 1510. 220,000 compounds, 0.26% hits. S1P4-expressing cells, antagonist mode, reporter read-out. O95977; in the data active = inhibition above about 29%;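 note: 0% = wells stimulated with agonist and 100% = vehicle wells without agonist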
# EP2 modulator = modulators of human EP2 prostaglandin E2 receptor; 260,000 compounds, 0.83% hits; P43116; EP2-expressing cells, cAMP HTRF FRET, PGE2 co-stimulation; induction, % at 25 µM; AID 940;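 active = compounds whose cAMP rise, as percent of the full-agonist control response, exceeds 60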;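 note: rat C6 glioma line stably carrying human EP2 under a CMV promoter; the protocol text gives 20 µM as final concentration; 100% = response of wells given 1 µM PGE2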
# S1P3 antagonist = antagonists of human S1P3 receptor; Q99500; 170,000 compounds, 0.27% hits; inhibition, % at 4.98 µM; CHO S1P3 NFAT-BLA reporter, FRET fluorescence, antagonist mode;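 active = inhibition above the plate cutoff, the mean inhibition of test wells on that plate plus 3 SD, cut at about 28% in these data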;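 note: cells challenged with S1P at its EC80 of 0.8 µM; blue over green emission ratio from cleaved BLA substrate after 4 h stimulation; 0% = S1P-stimulated wells and 100% = unstimulated DMSO-only wells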
# Target sequence (Q99500 whole entry, looked up): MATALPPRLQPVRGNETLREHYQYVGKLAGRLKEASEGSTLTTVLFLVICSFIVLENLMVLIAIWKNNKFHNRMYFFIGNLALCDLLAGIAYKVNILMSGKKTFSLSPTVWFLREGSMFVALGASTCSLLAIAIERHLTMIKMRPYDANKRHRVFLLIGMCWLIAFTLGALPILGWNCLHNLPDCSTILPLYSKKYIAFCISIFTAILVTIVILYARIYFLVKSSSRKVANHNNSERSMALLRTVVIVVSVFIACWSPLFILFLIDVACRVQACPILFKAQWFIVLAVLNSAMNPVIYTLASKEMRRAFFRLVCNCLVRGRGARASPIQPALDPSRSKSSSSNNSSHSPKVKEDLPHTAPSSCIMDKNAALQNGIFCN
# PGE2 EP2 inh = blocks the human prostaglandin E2 receptor EP2. P43116. C6 glioma cells expressing human EP2, cAMP TR-FRET; cells stimulated with saturating PGE2. inhibition, % at 25 µM. 260,000 compounds, 0.52% hits;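 active = percent inhibition above 40 after rounding to a whole number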;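 note: rat C6 glioma host cells with rolipram phosphodiesterase inhibitor present; the protocol text gives 20 µM as final concentration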
# EP2 cAMP induct = human EP2 receptor cAMP induction, negative in counter-screens | C6 glioma EP2 cells, cAMP HTRF induction; plus low (about EC15) PGE2 agonist | shares compounds with EP2 modulator | calls only at 20 µM (by protocol) | AID 1080 | 1,300 compounds, 47% hits;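 active = cAMP induction above 50% in the main assay while under 30% in all four parallel counter assays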;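 note: rat C6 glioma cells stably expressing human EP2 receptor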
# S1P4 ag conf = confirmation of human S1P4 receptor agonists | AID 1523 | S1P4 agonist cell-based reporter assay | activation, % at 4.98 µM | 740 compounds, 7% hits | shares compounds with S1P4 ag; in the data active = activation above about 12%;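 note: 0% = vehicle and 100% = full reference agonist response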
# S1P1 agonist = human S1P1 agonism as S1P4 agonist counter-screen | S1P1 agonist cell-based assay, activation | AID 1563 | 740 compounds, 4% hits | activation, % at 4.98 µM | shares compounds with S1P4 ag; in the data active = activation above about 21%;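 note: 0% = vehicle wells and 100% = reference agonist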
# S1P4 antag cf = human S1P4 antagonism, confirmation; shares compounds with S1P4 antag; S1P4-expressing cell line, antagonist mode, reporter read-out; inhibition, % at 4.98 µM; 520 compounds, 71% hits; in the data active = inhibition above about 30%
# S1P1 antagonist = human S1P1 antagonism as S1P4 antagonist counter-screen; shares compounds with S1P4 antag; cell-based S1P1 antagonist counterscreen, inhibition; inhibition, % at 4.98 µM; 520 compounds, 37% hits; AID 1564; in the data active = inhibition above about 40%;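 note: receptor stimulated with S1P near its EC80; 0% = agonist stimulated wells and 100% = vehicle only wells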
# * = called active by the depositor; i = inactive; x = no result shown; + = active, no number. An excerpt weighted towards active compounds, which were near 1.9% of everything screened.
SMILES,S1P4 ag,Pf gamet viab,S1P4 antag,EP2 modulator,S1P3 antagonist,PGE2 EP2 inh,EP2 cAMP induct,S1P4 ag conf,S1P1 agonist,others
O=C1c2ccccc2C(=O)c2c(Nc3ccc(CCO)cc3)ccc(O)c21,0,x,1,-27,-12,5,x,x,x,
CCOC(=O)c1sc2nc(N3CCOCC3)c3c(c2c1N)CCCC3,0,x,-1,14,7,13,x,x,x,
CCNC(=S)N(Cc1ccco1)Cc1cc2ccc(OC)cc2[nH]c1=O,x,x,x,-32,x,6,x,x,x,
COc1ccc(CNC(=O)C2CCCN(c3nc4ccccc4n3C)C2)c(OC)c1 (stereo not drawn),x,x,x,-14,x,2,x,x,x,
O=C(Cn1cnc([N+](=O)[O-])n1)NCc1ccccc1,1,3,-11,2,x,x,x,x,x,
O=S(=O)(NC1CCCCC1NS(=O)(=O)c1ccc(F)cc1)c1ccc(F)cc1 (stereo not drawn),15*,x,-12,7,12,8,x,-2,-1,
C=CCC(NCc1ccccc1)c1ccc(Cl)cc1 (stereo not drawn),0,10,-11,72*,15,1,i,x,x,
COc1ccc(CN(Cc2cc3ccc(C)cc3[nH]c2=O)C(=O)Nc2ccccc2OC)cc1,x,x,x,-1,x,14,x,x,x,
Cc1noc(C)c1CCC(=O)N1CCC(n2nnc(-c3ccc(F)cc3)n2)CC1,x,x,x,21,x,x,x,x,x,
CCc1nnc(N/N=C/c2ccccc2Cl)n1N,-1,x,40*,24,x,20,x,x,x,S1P4 antag cf=4;S1P1 antagonist=-3
CCC(=O)N/C(N)=N/c1nc(C)c2cc(C)c(C)cc2n1,12*,-23,-8,-4,1,11,x,-1,-6,
COc1ccccc1-n1c(SCC(N)=O)nnc1-c1ccc(S(=O)(=O)N2CCCCC2)cc1,23*,-13,-8,-23,14,18,x,-2,-7,
CCCC(=O)C1=C(O)C(C(=O)OC)C(C)(C)CC1=Nc1ccccc1 (stereo not drawn),0,13,-12,12,x,11,x,x,x,
Cc1cccc(C)c1Nc1nnc(SCC(=O)c2ccc(Br)s2)s1,34*,2,-13,20,-3,6,x,-2,-1,
Cc1cccc2cc(CN(CCCO)C(=S)NCC3CCCO3)c(=O)[nH]c12 (stereo not drawn),x,x,x,-16,x,12,x,x,x,
Cc1ccc2c(c1)Sc1c(ccc3ccccc13)N2,1,-15,15,-10,6,11,x,x,x,
CCN(CC)P(=O)(Nc1ccccc1Br)c1ccc(N(C)C)cc1NC(=O)c1ccco1 (stereo not drawn),-1,-38,-14,66*,-7,5,i,x,x,
Cc1ccc(S(=O)(=O)c2c(C)nn(-c3ccccc3)c2OC(=O)c2ccco2)cc1,1,x,2,67*,-10,11,i,x,x,
CCOc1ccc(/C=C/C(=O)c2ccc3c(c2)OCCO3)cc1,x,x,x,-40,x,19,x,x,x,
CC(=O)CSc1ncnc2sc3c(c12)CCC(C)C3 (stereo not drawn),0,-12,12,61*,-7,5,i,x,x,
Cc1nc2ccc(NC(=O)c3ccc(Cl)c(S(=O)(=O)N(C)c4ccccc4)c3)cc2s1,1,-5,-14,-30,11,13,x,x,x,
CCOc1ccc(C(=O)NCC(c2cccs2)N(C)C)cc1 (stereo not drawn),15*,20,9,30,-4,3,x,-3,0,
COCCNC(=O)/C(C#N)=c1\s/c(=C\c2ccccc2OC(F)F)c(=O)n1Cc1ccccc1,12*,x,-9,7,-2,2,x,-2,3,
c1ccc(-c2csc3ncnc(N4CCc5ccccc5C4)c23)cc1,0,4,9,72*,-7,6,+,x,x,
